KCNQ2 pot: potentiators of rat KCNQ2 potassium channel. hit rate 0.54% among 310,000. B-score at 10 µM. CHO-K1 KCNQ2, FluxOR thallium flux fluorescence; active compounds read high. Potassium voltage-gated channel subfamily KQT member 2 (Rattus norvegicus), O88943;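 active = fluorescence ratio B-score at least 3 SD of library B-scores, with initial fluorescence B-score within 3 of them, cut at about 5.3 in these data; same plate scores as AID 2156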;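 also: B-score of peak minus minimum over baseline fluorescence ratio after K+ and Tl+ stimulus; positive B-score means potentiation of KCNQ2 with more thallium influx and brighter signal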
Target sequence (O88943 whole entry, looked up): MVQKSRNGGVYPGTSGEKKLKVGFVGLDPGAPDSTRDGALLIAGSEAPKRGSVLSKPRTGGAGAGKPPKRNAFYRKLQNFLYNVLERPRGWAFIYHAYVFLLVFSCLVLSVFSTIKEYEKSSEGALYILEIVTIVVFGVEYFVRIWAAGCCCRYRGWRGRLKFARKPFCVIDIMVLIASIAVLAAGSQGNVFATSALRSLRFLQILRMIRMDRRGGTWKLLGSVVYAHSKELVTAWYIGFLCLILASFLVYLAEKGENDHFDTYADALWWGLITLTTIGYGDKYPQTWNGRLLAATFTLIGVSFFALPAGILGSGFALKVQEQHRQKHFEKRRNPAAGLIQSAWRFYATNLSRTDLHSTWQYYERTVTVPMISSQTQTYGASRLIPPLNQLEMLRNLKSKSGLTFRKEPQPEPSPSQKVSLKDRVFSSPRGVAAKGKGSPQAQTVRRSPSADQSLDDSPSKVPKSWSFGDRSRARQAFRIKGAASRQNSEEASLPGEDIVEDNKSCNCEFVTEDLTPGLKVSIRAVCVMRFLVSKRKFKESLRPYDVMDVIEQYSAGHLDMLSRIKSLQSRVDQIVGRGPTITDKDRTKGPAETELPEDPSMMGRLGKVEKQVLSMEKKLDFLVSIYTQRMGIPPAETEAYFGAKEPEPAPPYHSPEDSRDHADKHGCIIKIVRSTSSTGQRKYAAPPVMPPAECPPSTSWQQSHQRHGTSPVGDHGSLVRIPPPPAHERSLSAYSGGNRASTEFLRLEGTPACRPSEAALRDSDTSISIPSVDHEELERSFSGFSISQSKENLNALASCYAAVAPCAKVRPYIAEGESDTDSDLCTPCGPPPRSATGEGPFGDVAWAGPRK
KCNQ2 inh: rat KCNQ2 potassium channel inhibitors, primary screen, cell-based, CHO-K1, FluxOR thallium flux, B-score; B-score at 10 µM; 20 min; active compounds read low; hit rate 1.1% among 310,000; Potassium voltage-gated channel subfamily KQT member 2 (Rattus norvegicus), O88943;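 active = fluorescence ratio B-score at most minus 3 library SDs, with starting brightness B-score within 2 library SDs, cut at about -5.5 in these data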
Active calls of the source: *; i = inactive; x = no result shown. In the library only some 1.6% were active in any assay of this set; here they are far more common.

SMILES | KCNQ2 pot | KCNQ2 inh
CC(NC(=O)/C=C/c1ccc(Br)cc1)c1ccccc1 (stereo not drawn) | 4.2 | i
Cc1ccc(N2CC(NC(=O)N3CCN(C(=O)c4ccco4)CC3)CC2=O)cc1 (stereo not drawn) | 0.08 | i
CC(OC(=O)COc1cccc2c1OC(C)(C)C2)C(=O)Nc1ccc(S(N)(=O)=O)cc1 (stereo not drawn) | 0.53 | i
CN(CCOc1ccccc1)C(=O)C1CCC(=O)N(CCN2CCOCC2)C1 (stereo not drawn) | x | i
COC(=O)c1ccc(CNCC(O)COc2ccc(-c3ccccc3)cc2)cc1 (stereo not drawn) | x | i
C(=N\NCc1ccccc1)/c1ccc2nccnc2c1 | 0.99 | i
CCN(CC)C(=O)/C(=C\c1ccc(Br)cc1)NC(=O)c1ccccc1OC | -7.2 | -7.2*
COc1ccc(CNc2ncc(-c3ccc(F)cc3)n2C)c2ccccc12 | -6.2 | -6.2*
COc1cccc(NC(=O)CN(C)C(=O)Cn2c(=O)oc3ccccc32)c1 | 0.06 | i
O=C(c1ccc(Cl)cc1)c1oc2ccccc2c1CS(=O)c1ccccc1 (stereo not drawn) | -5.7 | -5.7*
Cc1cccc(C(=O)NC(=S)N2CCc3ccccc3C2)c1 | 8.4* | i
COc1cccc(/C=N/NC(=O)CSc2ccccc2C)c1O | 9.4* | i
C/C(=N\Nc1nc(C)c(C)s1)c1ccc([N+](=O)[O-])cc1 | 5.4* | i
CC(C)CNC(=O)c1oc2ccccc2c1COc1ccccc1 | -6.4 | -6.4*
COc1ccc(OCCNS(=O)(=O)c2ccc3oc4ccccc4c3c2)cc1 | 0.01 | i
CC1CCCC(N2CCN(C(=O)c3ccc([N+](=O)[O-])cc3)CC2)C1 (stereo not drawn) | x | i
COc1ccc(OC)c(S(=O)(=O)N2CCN(c3ccccc3OC)CC2)c1 | 0.33 | i
O=C(c1ccc(Cl)cc1)N1CCC(C(=O)N2CCCc3ccccc32)CC1 | x | i
c1ccc(-c2onc(-c3ccco3)c2-c2ccc3c(c2)OCO3)cc1 | -5.9 | -5.9*
COc1ccc(Sc2ccccc2CN(C)C)cc1OC | 0.47 | i
O=S(=O)(c1ccccc1Cl)N1CCCC1c1nc(-c2cccc(Cl)c2)no1 (stereo not drawn) | -6.3 | -6.3*
CCOCCCNC(=O)C1CCCN(S(=O)(=O)c2ccc(-n3cnnn3)cc2)C1 (stereo not drawn) | 0.67 | i
O=C(COc1ccccc1)NC1CCN(Cc2ccccc2)CC1 | x | i
O=C(Nc1cc(S(=O)(=O)N2CCOCC2)ccc1N1CCCC1)c1ccc2c(c1)S(=O)(=O)c1ccccc1C2=O | -5.9 | -5.9*
Cc1ccc(-c2nn(-c3ccccc3)cc2CC(=S)N2CCOCC2)cc1 | x | i
SMILES | KCNQ2 pot | KCNQ2 inh
CCC1CCCCN1C(=S)NC(=O)c1cccs1 (stereo not drawn) | 4.6 | i
O=C(Nc1cccc(-n2cccn2)c1)C1CCCN(Cc2cc3ccccc3[nH]2)C1 (stereo not drawn) | -8.2 | -8.2*
Cc1cccc(Cc2cnc(N3C(=N)SC(C)C3=O)s2)c1 (stereo not drawn) | 6* | i
Cc1coc2c1c(C)cc1oc(=O)c(CC(=O)NCCCN3CCCC3=O)c(C)c12 | 1.4 | i
O=C(COc1ccc(Cl)cc1)NCCS(=O)(=O)N1CCN(c2ccccc2F)CC1 | x | i
CC(NC(=O)c1ccc(F)cc1)C1CC2CCC1C2 (stereo not drawn) | x | i
CCOC(=O)/C(=C\c1ccc(Cl)cc1)c1nc2sc(C)c(C)c2c(=O)[nH]1 | -6.9 | -6.9*
COC(=O)c1ccccc1NC(=O)CN1CCc2ccccc2C1 | -7.8 | -7.8*
CC1(C)CC(=O)C2=C(C1)OC1=C(C(=O)CC(C)(C)C1)C2c1ccc(O)cc1O | x | i
Cc1cc(C(C)(C)C)oc1C(=O)N(CC(=O)NC1CCCC1)c1ccc(F)cc1 | x | i
O=c1cc(-c2c(O)c3ccccc3n(Cc3ccccc3)c2=O)[nH][nH]1 | -6.8 | -6.8*
COC(=O)C(Nc1ccccc1Cl)(c1cc(C)c(O)c(C)c1)C(F)(F)F (stereo not drawn) | -8 | -8*
O=C(O)c1cc2ccccc2c(N=Nc2cccnc2)c1O | 2.2 | i
CCCCNc1nnc(SCC(=O)c2c[nH]c3ccccc23)s1 | 0.38 | i
COc1ccc(-c2nc(=S)[nH][nH]2)cc1 | -8.4 | -8.4*
Cc1ncc(C[n+]2csc(CCOC(=O)CC34CC5CC(CC(C5)C3)C4)c2C)c(N)n1 | x | i
Cc1ccccc1Nc1nc(N)nc(CCl)n1 | x | i
Cc1cc(C)c(NC(=O)c2ccccc2CCc2ccccc2)c(C)c1 | x | i
Cc1nnc(SCC(=O)N2c3ccccc3CC2C)[nH]c1=O (stereo not drawn) | x | i
COc1ccc(C(=O)Nc2cccc(NC(=O)c3ccc(OC)c(OC)c3)n2)cc1OC | 1.8 | i
CC(C)(C)c1nn2cnnc2n(/N=C/c2ccc(O)cc2)c1=O | 2 | i
Cc1cccc(/C(N)=N/OC(=O)c2cccc3ccccc23)c1 | -5.7 | -5.7*
Cn1c(-c2ccccc2)cnc1NCc1ccccc1 | x | i
COc1ccc(NC(=O)c2ccc(Br)c(S(=O)(=O)N3CCOCC3)c2)cc1 | 2.7 | i
COc1ccc(OC)c(/C=C2\Oc3cc(OCC(=O)N4CCC(C(=O)O)CC4)ccc3C2=O)c1 | x | i
SMILES | KCNQ2 pot | KCNQ2 inh
COc1cccc(CC(NC(C)=O)C(=O)NC2CCN(C(=O)c3ccc(Cl)cc3)CC2)c1 (stereo not drawn) | x | i
CCc1ccc(/C=C2/C(=O)N(c3ccccc3)C(=S)N2CC(=O)OC)s1 | x | i
Cc1ccc(C)c(S(=O)(=O)Nc2ccccc2C(=O)Nc2ccccc2N2CCOCC2)c1 | -6 | -6*
COc1ccc(S(=O)(=O)Nc2cc3c4c(oc3c3ccccc23)CCCC4=O)cc1 | x | i
Cc1coc2cc3oc(=O)c(CCC(=O)NCCN4CCOCC4)c(C)c3cc12 | 3.1 | i
CCn1cc(CCC(=O)NCCc2ccccc2)c2ccccc21 | x | i
CCc1ccc(CN(C)C(C)C(=O)NCc2ccccc2)cc1 (stereo not drawn) | x | i
Cc1cc(OCC(O)CN2CCN(c3ccccn3)CC2)cc(C)c1Cl (stereo not drawn) | x | i
C#CCN(C)CC/C=C1\c2ccccc2CSc2ccccc21 | -6 | -6*
CCOC(=O)CSC1=C(C#N)C(c2ccco2)C(C(=O)Nc2cccc(C(F)(F)F)c2)=C(C)N1 (stereo not drawn) | -7.2 | -7.2*
CCOC(=O)C1(CCOc2ccccc2)CCN(Cc2cccc3nonc23)CC1 | -6.2 | -6.2*
CC(C)n1c(NCc2nc3ccccc3n2C)nc2ccccc21 | x | i
Cn1c(NCc2cc(Br)ccc2O)nc2ccccc21 | 0.81 | i
COc1ccccc1OCC(=O)N/N=C/c1c(O)ccc2ccccc12 | -6 | -6*
CCN(C(=O)COC(=O)c1cccc(S(=O)(=O)N2CCOCC2)c1)C1CCS(=O)(=O)C1 (stereo not drawn) | 0.44 | i
CN1CCN(NS(=O)(=O)c2ccc(Cl)cc2)CC1 | 0.06 | i
COc1ccccc1N1CCN(C(=O)c2oc3ccc(F)cc3c2C)CC1 | -6.5 | -6.5*
Cc1occc1C(=O)NNC(=O)c1ccccc1[N+](=O)[O-] | x | i

Screens from PubChem.
